Experimental data taken from PubChem BioAssay (NCI).
This is part of a sample that, as a whole, favours compounds with a hit. Of some 83,000 tested, about 20% had one in any assay.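 The endpoint reported here, percent growth, reads 100 for growth as untreated, 0 for no net growth and -100 for all cells dead.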 Values without a mark were called inactive. Active and inactive are the calls of the source. The calls were made as follows: active = growth percent below 10; inactive = the rest.

What was measured:
Experiment in all cases: NCI-60 one-dose screen, 48 h (100 = growth as untreated, 0 = no growth, -100 = all killed)
Details in all cases: 10 µM unless noted
[1] = system: T-47D breast
[2] = system: BT-549 breast
[3] = system: MDA-MB-435 melanoma
[4] = system: SW-620 colon
[5] = system: MCF7 breast
[6] = system: HCT-116 colon
[7] = system: HCC-2998 colon
[8] = system: KM12 colon

Compound	growth [1]	growth [2]	growth [3]	growth [4]	growth [5]	growth [6]	growth [7]	growth [8]
COc1ccc(CC2c3cc(OC)c(OC)cc3CC[N+]2(C)CCC(=O)OCCCCCOC(=O)CC[N+]2(C)CCc3cc(OC)c(OC)cc3C2Cc2ccc(OC)c(OC)c2)cc1OC (stereo not drawn)	94.5%	103%	96.7%	100%	85.2%	88.5%	105%	101%
NS(=O)(=O)c1ccc(CCn2c(SCC(=O)N/N=C/c3cccnc3)nc3ccccc3c2=O)cc1	65.9%	79%	93.7%	96.7%	79.6%	77.3%	111%	81.8%
CCOC(=O)C#Cc1c(C(=O)OCC)nnn1[C@@H]1O[C@H](COC(C)=O)[C@@H](OC(C)=O)[C@H]1OC(C)=O	60.2%	111%	104%	13.6%	41.8%	92.4%	105%	109%
CCN(CCC#N)c1ccccc1	101%	110%	109%	101%	105%	105%	109%	114%
Clc1cccc(CNc2c3ccccc3nc3ccccc23)c1	40.9%	59.1%	46.6%	12%	0.909% (active)	8.69% (active)	-53.6% (active)	40.8%
CC(C)CCSc1nc(-c2ccc(F)cc2)c(C#N)c(N2CCN(C)CC2)n1	68.3%	89%	93.6%	90.2%	83.9%	79%	97.2%	91.7%
CCOC(=O)C1C(=O)C=C(c2ccccc2)CC1c1sc(N(C)Cc2ccccc2)nc1Cl (stereo not drawn)	60.4%	96.1%	96.2%	90.3%	79.9%	80.1%	109%	90.9%
C=CCN(CC#N)CC=C	101%	116%	101%	107%	95%	98.1%	118%	108%
CCCCCCCCCCCCCC	101%	112%	104%	104%	91.1%	102%	97.8%	115%
CCCCc1nc(Cl)c(C2CC(c3ccc(S(N)(=O)=O)cc3)=NN2c2ccc(C#N)cc2)[nH]1 (stereo not drawn)	68.7%	80.6%	93.9%	91.8%	76.1%	85.8%	109%	99.8%
N/N=C(\C(=N\N)c1ccccc1)c1ccccc1	93%	88%	103%	101%	90%	101%	99.8%	105%
CCN(CC)c1ccc(/C=C2/NC(=O)NC2=O)cc1	16.2%	38.9%	-34.1% (active)	29%	6.89% (active)	20.2%	39.5%	20.5%
CC(C)c1nc2ccccc2n1CC(=O)N/N=C/c1cccc(O)c1	103%	99.7%	99.8%	93.6%	105%	87%	104%	103%
O=C(CCCN1CCC(O)(c2ccc(Br)cc2)CC1)c1ccc(F)cc1	70.5%	60.6%	65.4%	78.1%	70.4%	38.9%	71%	83.5%
Cc1ccccc1Nc1n[nH]c(Cc2ccccc2)n1	101%	105%	107%	102%	99.1%	99.9%	100%	101%
C#C[C@]1(O)CC[C@H]2[C@@H]3CC=C4c5sc(-c6cccc(Br)c6)nc5CC[C@]4(C)[C@H]3CC[C@@]21C	80.6%	87.3%	91.7%	87.9%	55.3%	83.6%	85.1%	63.8%

Compound	growth [1]	growth [2]	growth [3]	growth [4]	growth [5]	growth [6]	growth [7]	growth [8]
O=C1/C=C/[C@@H](O)[C@@H]2C[C@@H](O)C[C@H]2/C=C/CCC[C@H]([C@@H](O)CO)O1	81.8%	75.8%	83%	104%	45.1%	93.8%	84.6%	63.5%
CCCCCCCCCCCCNC(=O)N[C@H](C(=O)N[C@H]1/C=C/OCCNC(=O)/C=C/[C@H](C(C)C)NC1=O)C(C)C	47.6%	-7.12% (active)	28.3%	48.1%	32.4%	25.5%	90.4%	71.5%
Cc1nn(-c2cccc(Cl)c2)c(C)c1N=Nc1ccc(Br)cc1	80.5%	97.6%	99.8%	103%	89.4%	89.5%	100%	100%
COc1ccc2nc3ccccc3c(NCc3ccc(C)cc3)c2c1	30.6%	51.6%	42.2%	18.5%	3.43% (active)	8.58% (active)	-57.9% (active)	37.3%
CCCCCCCCCCCCCCCC1=NC(C)(C)CN1C(C)C	-11.2% (active)	71.3%	-59.3% (active)	-69.1% (active)	-27.6% (active)	-73.5% (active)	-89.9% (active)	-73.2% (active)
CCOC(=O)C1OC2(CCCC2)OC1C(=O)OCC (stereo not drawn)	98.4%	98.9%	112%	113%	98.2%	98%	104%	104%
C=CCOC(=O)C1=C(C)NC2=C(C(=O)CC(C)(C)C2)C1c1ccc(OC)cc1 (stereo not drawn)	99%	94.1%	105%	98.9%	97.4%	88.8%	116%	94.8%
Cc1cc(-c2ccccc2)on1	96%	119%	107%	109%	106%	101%	111%	106%
ClCCn1cnc2c(SCc3ccccc3Cl)ncnc21	52.8%	44.1%	37.5%	28.9%	21.6%	32.8%	51.1%	34.8%
O=C(c1ccccc1)C(CCc1ccccn1)CCc1ccccn1	92.3%	106%	108%	107%	106%	94%	96.5%	109%
CNCCCn1c2c(c3ccc(Cl)cc3c1=O)C(=O)c1cc(OC)cnc1-2	40%	45.9%	55.8%	-63.6% (active)	-45.4% (active)	-81.4% (active)	71.3%	40.7%
CS(=O)(=O)c1ccc(C(=O)N/N=C/c2cccc3ccccc23)cc1	85.3%	87.6%	17.1%	63.2%	44.9%	61.8%	84.5%	50.8%
Cc1cc([N+](=O)[O-])c(C)cc1N	111%	101%	110%	104%	90.9%	109%	102%	107%
Clc1ccc(-c2cnc3c(-c4ccnc(N5CCNCC5)c4)cnn3c2)cc1	-55.6% (active)	78.1%	-51.1% (active)	-50.4% (active)	-63.4% (active)	-68.3% (active)	-43% (active)	-3.73% (active)
CCN(CC)CC(=O)Nc1c(C)cc(C(=O)NN)cc1C	90.8%	117%	101%	101%	98.3%	102%	107%	98.9%
